Test [1] in a line: P-glycoprotein substrates identified in KB-8-5-11 adenocarcinoma cell line, qHTS therapeutic library screen (AID 1346987). Note: nearly all actives have a fitted effect of over 65% in size. Note: potency is the fitted concentration of half-maximal effect. In short, it runs like this:
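Luminescence from CellTiter-Glo, read 5 min after addition, quantified survival of KB-8-5-11 (P-gp-overexpressing) cells exposed to compounds for 72 h. AC50 was derived from concentration-response curves.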

The subject of test [2] is Zika virus NS2B-NS3 protease (unlinked complex). The test is described as follows: Primary screen GU Rhodamine qHTS for Zika virus inhibitors: Unlinked NS2B-NS3 protease assay (AID 1347159). Note: % is set by controls: 0 for no effect and ±100 for the full control effect; nearly all actives have a fitted effect of over 60% in size. In short, it runs like this:
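Buffer 10 mM Tris-HCl pH 8.0, 0.01% Tween 20. Unlinked protease 25 nM; compound preincubation 15 min, RT, protected from light. Substrate Rhod110, 1.5 microM; ~15% conversion in 15 min.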
A general note: In qHTS, concentration-response curves come from the screen itself.

The target of test [3] is Cytochrome P450 2D6 (Homo sapiens) (UniProt P10635). The experiment in a line: Cytochrome P450 family 2 subfamily D member 6 (CYP2D6) small molecule antagonists: luciferase biochemical (cell-free) qHTS assay (AID 1645840; active = well fitted curve in the direction sought with a large enough effect in the repeat runs; an effect the other way counts as inactive or inconclusive; note: nearly all actives have a fitted effect of over 55% in size; note: potency is the fitted concentration of half-maximal effect; for activity change, negative = inhibition: % is set by controls: 0 for no effect and ±100 for the full control effect). In short, it runs like this: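 P450-Glo CYP2D6 system: proluciferin substrate converted by enzyme to luciferin, read by luminescence proportional to activity. Enzyme-substrate mix with compound 10 min at room temperature, then NADPH regeneration 1 h before detection reagent.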

The target in test [4] is Cytochrome P450 2C9 (Homo sapiens) (UniProt P11712). The experiment in a line: Cytochrome P450 family 2 subfamily C member 9 (CYP2C9) small molecule antagonists: luciferase biochemical (cell-free) qHTS assay (AID 1645842; active = well fitted curve in the direction sought with a large enough effect in the repeat runs; an effect the other way counts as inactive or inconclusive; note: potency is the fitted concentration of half-maximal effect; nearly all actives have a fitted effect of over 55% in size). In short, it runs like this:
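P450-Glo CYP2C9 system: proluciferin substrate with enzyme in mix containing 0.4% BSA, 10 min at room temperature, then NADPH regeneration solution added and incubated 1 h at 37C. Detection reagent stopped reaction; luminescence read after 20 min as RLU.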

Test [5] concerns HaCat. The test is described as follows: Cytotoxic Profiling of Annotated Libraries Using Quantitative High-Throughput Screening (AID 1296008). For max response: % is set by controls: 0 for no effect and ±100 for the full control effect. Note: nearly all actives have a fitted effect of over 60% in size. Note: potency is the fitted concentration of half-maximal effect. The conditions noted are these: Five cell lines viability, CellTiter-Glo ATP luminescence, 48-72 h; max response: stronger effect = lower value. A digest of the protocol: (§1)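 Cytotoxicity was measured as CellTiter-Glo ATP luminescence, read after 10 min at room temperature. Compound treatment of the cells lasted 48 or 72 hr at 37 degrees Celsius in a qHTS format.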

Test [6] has as its system HACAT. The test is described as follows: qHTS assay to identify novel small-molecules to repurpose for Merkel cell carcinoma treatment (AID 1296009). Note: nearly all actives have a fitted effect of over 60% in size. The note with it: MCC and control cell lines, CellTiter-Glo viability, 72 h; at 44.8 µM (top of the series) unless noted. A digest of the protocol:
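Cell viability, measured as CellTiter-Glo luminescence, was normalized between DMSO and no-cell wells. The cells had been exposed to 8- or 11-point compound dilutions for 72 hr at 37 degree celsius.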

Another test concerns PA-1. The test is described as follows: Primary qHTS to identify gynecologic anti-cancer compounds using libraries of approved drugs and bioactive compounds (AID 1345084). Note: % is set by controls: 0 for no effect and ±100 for the full control effect; nearly all actives have a fitted effect of over 55% in size. The note with it: Gynecologic cancer cell panel viability, ATPlite luminescence, 48 h; series mostly up to 57.5 µM. A digest of the protocol:
(§2)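 Cell viability after 48 h drug treatment, ATPlite luminescence readout; five doses.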

For another test, the system named is SKOV3. Described as above. The conditions noted are these: Gynecologic cancer cell panel viability, ATPlite luminescence, 48 h; series mostly up to 57.5 µM. A digest of the protocol:
as §2

The test system of a further test is CRL-7250. The experiment in a line: Cytotoxic Profiling of Annotated Libraries Using Quantitative High-Throughput Screening (AID 1296008). For max response: % is set by controls: 0 for no effect and ±100 for the full control effect. Note: nearly all actives have a fitted effect of over 60% in size. Note: potency is the fitted concentration of half-maximal effect. The conditions noted are these: Five cell lines viability, CellTiter-Glo ATP luminescence, 48-72 h; max response: stronger effect = lower value. A digest of the protocol: as §1
For orientation: In ATP-based viability assays light output follows the ATP content of the culture.

Test [7] is described as follows: qHTS to identify inhibitors of the type 1 interferon - major histocompatibility complex class I in skeletal muscle: primary screen against the NCATS Mechanism Interrogation Plate v5.0 (MIPE) Libary (AID 1347411).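 Note: plate controls were vehicle for no effect and reference inhibitor for full effect; nearly all actives have a fitted effect of over 65% in size.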 In short, it runs like this: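 Seed engineered human myoblasts (HLA-B HiBit) in medium without dexamethasone containing 4 ng/ml IFN-beta; after 1 hr add compound titrations (top 46 uM final). Incubate 24 hrs at 37 C, lyse 10 min with HiBiT reagent, read luminescence.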

Test [8] can be described thus: qHTS drug screen for cell cycle checkpoint inhibitors in PARPi-resistant BRCA-mutant ovarian cancer cell lines. (AID 1963452; calls by dose curve). The note with it: PEO1/OlaR viability, CellTiter-Glo luminescence, 96 h, stronger effect = lower value. In short, it runs like this: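 PEO1, PEO4 and PEO1/OlaR ovarian cancer cells, 600 per well, exposed 96 h at 37C to a dilution series. Viability read by CellTiter-Glo luminescence, normalized to DMSO and empty wells; activity summarized as Z-AUC.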

The target in test [9] is Catechol O-methyltransferase (Homo sapiens) (UniProt P21964). The test is described as follows: Confirmatory Screen for Target Class Profiling of Small Molecule Inhibitors of Methyltransferases (AID 1745852). For activity change, negative = inhibition: % is set by controls: 0 for no effect and ±100 for the full control effect. The conditions noted are these: MTase-Glo luminescence, SAH detection, recombinant enzyme; measured here: COMT max response; stronger effect = lower value.
Test [10] deals with Guanidinoacetate N-methyltransferase (Homo sapiens) (UniProt Q14353). The test is described as above. The conditions noted are these: activity change, negative = inhibition: at 57.3 µM (top of the series) unless noted.
Test [11] concerns the target Nicotinamide N-methyltransferase (Homo sapiens) (UniProt P40261). The description is as above. The note with it: MTase-Glo luminescence, SAH detection, recombinant enzyme; measured here: NNMT max response; stronger effect = lower value.
Test [12] concerns the target Phenylethanolamine N-methyltransferase (Homo sapiens) (UniProt P11086). The test is described as above. The note with it: MTase-Glo luminescence, SAH detection, recombinant enzyme; measured here: PNMT max response; stronger effect = lower value.

Ten compounds from PubChem BioAssay (NCATS) can be followed below.

Results filed as inconclusive are left out. Activity calls are given as the source filed them. Unless noted, calls come from the whole dose curve; as a rule, active = well fitted curve in the direction sought with a large enough effect; inconclusive = small, poorly fitted or top-dose-only effect, or another doubt; inactive = no such curve, though single readings can be large; an effect the other way counts as inactive or inconclusive.

Cytochrome P450 2D6 (Homo sapiens), sequence (P10635 whole entry, looked up): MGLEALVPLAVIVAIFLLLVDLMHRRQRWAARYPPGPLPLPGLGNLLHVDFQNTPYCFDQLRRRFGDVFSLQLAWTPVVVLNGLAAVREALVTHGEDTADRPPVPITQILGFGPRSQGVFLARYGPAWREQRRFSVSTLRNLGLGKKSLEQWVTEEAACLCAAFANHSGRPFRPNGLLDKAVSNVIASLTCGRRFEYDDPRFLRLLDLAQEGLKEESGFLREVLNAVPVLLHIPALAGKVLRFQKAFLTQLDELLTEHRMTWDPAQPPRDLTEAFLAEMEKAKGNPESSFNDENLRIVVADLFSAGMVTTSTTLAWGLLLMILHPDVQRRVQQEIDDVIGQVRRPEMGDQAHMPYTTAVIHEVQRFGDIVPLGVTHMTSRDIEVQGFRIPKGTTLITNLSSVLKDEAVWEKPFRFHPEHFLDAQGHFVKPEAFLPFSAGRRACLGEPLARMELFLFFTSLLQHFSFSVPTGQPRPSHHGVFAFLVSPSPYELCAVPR
Cytochrome P450 2C9 (Homo sapiens), sequence (P11712 whole entry, looked up): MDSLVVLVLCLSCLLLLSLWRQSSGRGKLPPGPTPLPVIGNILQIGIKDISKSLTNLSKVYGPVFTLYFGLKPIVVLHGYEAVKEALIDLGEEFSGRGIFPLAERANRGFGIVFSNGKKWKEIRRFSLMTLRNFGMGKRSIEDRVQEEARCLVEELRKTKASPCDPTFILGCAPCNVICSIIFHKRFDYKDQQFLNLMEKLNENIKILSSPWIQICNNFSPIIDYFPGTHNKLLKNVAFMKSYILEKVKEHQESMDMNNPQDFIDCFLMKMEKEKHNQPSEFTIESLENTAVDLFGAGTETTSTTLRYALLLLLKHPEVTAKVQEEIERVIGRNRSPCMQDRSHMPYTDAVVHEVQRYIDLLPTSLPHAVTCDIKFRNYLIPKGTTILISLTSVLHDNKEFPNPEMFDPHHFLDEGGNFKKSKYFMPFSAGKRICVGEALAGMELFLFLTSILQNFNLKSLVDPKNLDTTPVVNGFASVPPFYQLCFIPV
Catechol O-methyltransferase (Homo sapiens), sequence (P21964 whole entry, looked up): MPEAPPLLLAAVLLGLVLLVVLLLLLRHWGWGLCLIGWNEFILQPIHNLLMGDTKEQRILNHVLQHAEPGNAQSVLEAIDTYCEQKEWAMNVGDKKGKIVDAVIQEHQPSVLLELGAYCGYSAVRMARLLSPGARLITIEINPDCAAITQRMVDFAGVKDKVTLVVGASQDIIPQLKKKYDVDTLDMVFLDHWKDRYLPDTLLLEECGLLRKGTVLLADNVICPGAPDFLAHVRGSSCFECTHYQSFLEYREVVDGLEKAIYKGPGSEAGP
Nicotinamide N-methyltransferase (Homo sapiens), sequence (P40261 whole entry, looked up): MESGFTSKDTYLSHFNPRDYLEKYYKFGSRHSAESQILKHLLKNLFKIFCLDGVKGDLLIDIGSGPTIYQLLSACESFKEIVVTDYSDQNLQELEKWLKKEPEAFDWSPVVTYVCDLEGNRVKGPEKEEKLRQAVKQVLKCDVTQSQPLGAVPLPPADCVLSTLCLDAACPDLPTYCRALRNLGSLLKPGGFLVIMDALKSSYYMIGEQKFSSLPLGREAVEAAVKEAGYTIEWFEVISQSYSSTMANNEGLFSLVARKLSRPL
Phenylethanolamine N-methyltransferase (Homo sapiens), sequence (P11086 whole entry, looked up): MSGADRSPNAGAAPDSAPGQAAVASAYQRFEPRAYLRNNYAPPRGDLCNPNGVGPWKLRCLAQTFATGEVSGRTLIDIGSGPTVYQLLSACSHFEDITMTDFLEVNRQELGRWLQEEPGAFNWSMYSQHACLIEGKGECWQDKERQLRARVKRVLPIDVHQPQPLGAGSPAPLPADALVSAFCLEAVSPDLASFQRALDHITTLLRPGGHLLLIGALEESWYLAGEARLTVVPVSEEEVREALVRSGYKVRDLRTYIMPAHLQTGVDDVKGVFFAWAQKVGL

`CCC[C@@H](NC(=O)N1C(=O)C(CC)(CC)[C@@H]1Oc1ccc(C(=O)N2CCN(C)CC2)cc1)c1ccc2c(c1)OCO2`: the Potency in [1] was 20.6 µM (active); in [3], 16.9 µM (active); in [4], 3.38 µM (active). The Potency result (in [2]; in the test with PA-1; in the test on SKOV3) was “inactive” throughout. Also, the outcome in the test with HaCat [5] and in the test with HACAT [6] was “inactive” each time.

For the compound `O=C1c2c(O[C@@H]3O[C@H](CO)[C@@H](O)[C@H](O)[C@H]3O)cc(O)cc2OC1(O)Cc1ccc(O)cc1` (stereo partly drawn), the Potency result (in [2]; in the test with PA-1) was “inactive” each time. Besides, the outcome with HaCat [5] is “inactive”. The outcome in the test with HACAT [6] is “inactive [at 17.4 µM]”.

Turning to `COc1ccc(Cl)cc1[C@@]1(F)C(=O)Nc2cc(C(F)(F)F)ccc21`, the Potency in test [3] was 23.9 µM (active); in test [4] it was 6.01 µM (active). The max response with CRL-7250 is -2.43% (inactive).

With `Cc1ccc(C2(COC(=O)C(C)C)CO2)c(OC(=O)C(C)C)c1` (stereo not drawn), the Potency entry (in test [2]; with PA-1; in the test with SKOV3) was “inactive” in each case. Also, the outcome with HaCat [5] and in the test with HACAT [6] was “inactive” throughout.

Turning to `COc1cc(-c2cc(-c3ccc(N4CCNCC4)cc3)cnc2C)cc(OC)c1OC`, the Potency result (in test [2]; in test [7]; in test [3]; with PA-1) was “inactive” throughout. Moreover, the Potency in test [4] is 19 µM (active). The Z-AUC in test [8] was -1.12 (inactive); in test [8] (measured here: PEO1 parental Z-AUC) it was -0.592; in test [8] (measured here: PEO4 Z-AUC), -0.59. The outcome in the test with HaCat [5] and with HACAT [6] was “inactive” in each case.

For the compound `O=C(Nc1ccc(F)cc1)N1CCc2ccccc2C1c1ccc(C(F)(F)F)cc1` (stereo not drawn), the Potency was 20.6 µM (active) in test [1], 9.52 µM (active) in test [3], 5.35 µM (active) in [4] and 14.6 µM (active) with HaCat [5]. In addition, the Potency entry (in test [2]; with PA-1) was “inactive” in each case.

For the compound `COc1cc(O)c(C(=O)CCc2ccc(O)cc2)c(O[C@@H]2O[C@H](CO)[C@@H](O)[C@H](O)[C@H]2O)c1`, the Potency entry in test [1] is “inactive”. The activity in test [9] was -69.8%; in [11], 0.372%; in [12], 0.533%. For the same compound, the activity change, negative = inhibition in test [10] was -2.33% [at 29.8 µM]. In addition, the outcome in the test with HaCat [5] is “inactive”. Besides, the outcome in the test with HACAT [6] was “inactive [at 17.4 µM]”.

On to `N#CCC(C1CCCC1)n1cc(-c2ncnc3[nH]ccc23)cn1` (stereo not drawn), for which the Potency entry (in [3]; in the test with PA-1; in the test with SKOV3) was “inactive” throughout. Besides, the Potency in test [4] is 15.1 µM (active). Besides, the outcome in the test on HaCat [5] and with HACAT [6] was “inactive” throughout.

Take `CC/C(=C(\c1ccc(O)cc1)c1ccc(OCCNC)cc1)c1ccccc1`: the Potency entry (in test [2]; in the test with PA-1; with SKOV3) was “inactive” each time. Further, the outcome in the test on HaCat [5] and in the test on HACAT [6] was “inactive” in each case.

Consider `C=C(C)C(=O)OC1[C@@H]2C(=C)C(=O)O[C@@H]2C[C@@H](C)[C@@H]2C=CC(=O)[C@@]12C` (stereo partly drawn), for which the Potency entry (in test [2]; in the test on SKOV3) was “inactive” throughout. For the same compound, the outcome with HaCat [5] and in the test with HACAT [6] was “inactive” each time.
